Compound activity from PubChem BioAssay.
Shown is part of a subset that was picked to be rich in hits.
CD40 NFkB inh: CD40 pathway inhibition in BL2 cells. 0.94% of 83,000 active. inhibition, % at 10 µM. BL2 NF-kB luciferase reporter, CD40L-induced, 4 h;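 active means mean inhibition of at least 50% with a set share of replicates also reaching that level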;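 further: 0% = neutral control wells and 100% = IKK inhibitor VII at 50 µM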
Numbers without * were called inactive; i = inactive; + = active, no number; ! = a repeat was not active; [ ] = dose if it differs, or a comment.

SMILES	CD40 NFkB inh
O=C(Nc1ccc(C(F)(F)F)cc1)N1C[C@@H]2N[C@H](C1)C2c1ccc(/C=C/c2ccccc2)cc1 (stereo partly drawn)	45
COc1ccc(NC(=O)N2CCCCN3[C@@H](CO)[C@@H](c4ccc(C#Cc5ccccn5)cc4)[C@@H]3C2)cc1	-8[25 µM]
C[C@@H]1CCCCO[C@@H](CN(C)Cc2ccc(Cl)c(Cl)c2)[C@@H](C)CN([C@@H](C)CO)C(=O)c2cc(NS(=O)(=O)c3cccs3)ccc2O1	35[25 µM]
COc1cc(C(=O)CCN2CCC(c3ccccc3)C2)cc(OC)c1OC (stereo not drawn)	45*
C[C@@H]1CN([C@@H](C)CO)C(=O)c2ccccc2-c2ccccc2CO[C@@H]1CN(C)Cc1ccccc1C(F)(F)F	53*[25 µM]
c1ccc(-c2nc(-c3ccccn3)no2)cc1	87*
O=C(c1ccc(F)cc1)N1CC(=O)N2[C@H](C1)[C@@H](c1ccc(C#CC3CCCC3)cc1)[C@@H]2CO	6
CCCNC(=O)N1CC2(C1)[C@@H](c1ccccc1)[C@H](CO)N2CC1CCOCC1	-1[25 µM]
Cc1ccccc1-c1ccc(C2[C@@H]3CN(Cc4cccnc4)C[C@H]2N3)cc1 (stereo partly drawn)	-12
O=C(CCCc1ccccc1)NCCC1=CCCCC1	-60
CCCNC(=O)N1[C@H](CO)[C@@H](c2ccc(C3=CCCCC3)cc2)[C@@H]1C#N	1[25 µM]
CN1c2ccc(-c3ccccc3F)cc2[C@@H]2[C@@H](CCN2C(=O)NC2CCCCC2)[C@@H]1CO	8
C[C@@H]1CN([C@H](C)CO)C(=O)c2c(c3ccccc3n2C)-c2ccccc2CO[C@@H]1CN(C)S(C)(=O)=O	-8
O=C(c1ccc2c(c1)OCO2)N1C[C@H]2[C@@H](c3ccccc31)[C@H](CO)N2Cc1cccnc1	-11[25 µM]
O=C(Nc1nccs1)C1CC(=O)N(c2ccc(F)cc2)C1 (stereo not drawn)	1
Cc1cc(S(=O)(=O)c2ccc(Cl)cc2)nc(S(=O)(=O)c2ccc(Cl)cc2)c1C#N	112*
CNc1cc2ncnc(Nc3cccc(Br)c3)c2cc1N	-7[25 µM]
C[C@@H]1CN([C@@H](C)CO)C(=O)c2ccccc2-c2ccccc2CO[C@@H]1CN(C)C(=O)[C@H]1CCCN1C	-11[25 µM]
CC(=O)NC[C@H]1[C@@H](c2ccc(C3=CCCCC3)cc2)[C@@H](CO)N1C(=O)C1CCC1	5
Cc1cccc(S(=O)(=O)N2C[C@@H]3[C@H](c4ccccc42)[C@H](CO)N3C(=O)CC2CC2)c1	12[25 µM]
COc1ccccc1CN1[C@H](CO)[C@@H]2c3ccccc3N(C(=O)C3CC3)C[C@@H]21	0
O=C1C(=Cc2ccccc2[N+](=O)[O-])Cc2ccccc21	50*
Nc1nnc(CCOc2ccc(Cl)cc2)s1	-4
C[C@H]1CN([C@@H](C)CO)C(=O)c2ccccc2-c2ccccc2CO[C@@H]1CN(C)C(=O)c1ccc(F)cc1	1[25 µM]
CC(C)NC(=O)N(C)C[C@H]1Oc2ccc(N)cc2CC(=O)N(C)C[C@@H]1C	-2
SMILES	CD40 NFkB inh
O=C(OC1CCOC1=O)c1ccccc1C(=O)c1ccc(Cl)c([N+](=O)[O-])c1 (stereo not drawn)	78*
C[C@H]1CCCCO[C@@H](CN(C)Cc2ccc(C(F)(F)F)cc2)[C@@H](C)CN([C@@H](C)CO)C(=O)c2cc(NC(=O)Nc3cccc4ccccc34)ccc2O1	18[25 µM]
C/C=C/c1ccc([C@H]2[C@@H](CO)N(C(=O)CC)[C@H]2CNC(=O)c2ccncc2)cc1	20[25 µM]
C[C@@H]1CN([C@@H](C)CO)C(=O)Cc2cc(NC(=O)Nc3ccc(F)cc3)ccc2O[C@H]1CN(C)S(C)(=O)=O	6[25 µM]
Cn1cnc(S(=O)(=O)N2CC[C@@H]3[C@H]2c2cc(-c4ccccc4F)ccc2N[C@@H]3CO)c1	-57[25 µM]
C[C@H](CO)N1C[C@H](C)[C@H](CN(C)Cc2ccc(C(F)(F)F)cc2)Oc2c(NC(=O)c3nc4ccccc4s3)cccc2C1=O	29[25 µM]
CCOC(=O)Cn1cnc2c(sc3nc(C)cc(C)c32)c1=O	-75
Nc1cc(Nc2ccc(S(N)(=O)=O)cc2)ncn1	-28[25 µM]
N#C[C@H]1[C@H](c2ccc(C#CC3CCCC3)cc2)[C@@H](CO)N1C(=O)Nc1ccc(F)cc1	29
N#C[C@@H]1[C@@H](c2ccc(C#Cc3ccccc3F)cc2)[C@H](CO)N1C(=O)C1CCCC1	-7
COc1ccc(C=Cc2ccc3ccccc3n2)c(OC)c1	49*
COc1ccccc1-c1ccc([C@H]2[C@@H](CO)N(C(C)=O)[C@H]2CN(C)C(C)=O)cc1	2[25 µM]
O=c1[nH]c(=O)n(C2CC(O)C(CO)O2)cc1Br (stereo not drawn)	-10
O=C(Nc1ccc(F)cc1)N1CCC(c2nc3c(nnn3Cc3cccc(Cl)c3)c(=O)[nH]2)CC1	69*
COC(=O)C1=C(C)NC(C)=C(C(=O)OCCCN2CCC(c3ccccc3)(c3ccccc3)CC2)[C@H]1c1cccc([N+](=O)[O-])c1	61*[25 µM]
C/C=C/c1ccc([C@@H]2[C@H](C#N)N(c3nc(CC)cs3)[C@H]2CO)cc1	6[25 µM]
O=CNc1cc(-c2ccccc2)cn2c(-c3ccc(F)c(Cl)c3)cnc12	-23
Cc1csc(N=Nc2ccc(N(C)C)cc2)[n+]1[O-]	80*
O=C(NC1CC1)c1cccc(NC(=O)c2cn3ccccc3n2)c1	-90
C[C@H](CO)N1C[C@H](C)[C@@H](CN(C)Cc2ccc(Oc3ccccc3)cc2)Oc2c(NC(=O)CCC(F)(F)F)cccc2C1=O	70*[25 µM]
O=C(COCc1cc(-c2ccc3c(c2)OCO3)on1)N1CCCCC1	-68
CO[C@H]1CN(C)C(=O)c2ccc(NC(=O)C3CC3)cc2OC[C@H](C)N(Cc2cccnc2)C[C@@H]1C	3
COC(=O)Nc1ccc(NC(C)=O)cc1	3
O=C1c2ccccc2-c2nc3ccccc3cc21	-84
CCc1nnc(NC(=O)C2CCCN(C(=O)c3ccc(Cl)cc3)C2)s1 (stereo not drawn)	-40
SMILES	CD40 NFkB inh
C[C@@H]1CN([C@H](C)CO)C(=O)c2ccccc2-c2ccccc2CO[C@@H]1CN(C)C(=O)c1ccccc1	-14
O=C(Nc1ccccn1)c1ccc2nc(-c3ccccc3)c(-c3ccccc3)nc2c1	-3
CC(C)C#Cc1ccc([C@@H]2[C@@H](C#N)N(C(=O)c3ccccn3)[C@@H]2CO)cc1	-11[25 µM]
COCC#Cc1ccc([C@H]2[C@H]3CN(C(=O)C4CCCCC4)CC(=O)N3[C@H]2CO)cc1	2[25 µM]
CCC(=O)N1[C@H](CN(C)C(=O)CN2CCOCC2)[C@@H](c2ccccc2)[C@@H]1CO	-1
COc1cccc(-c2cccc(-c3nc(C(=O)N(C)C)cc4c3[C@H](CCO)N([S@@](=O)C(C)(C)C)C4)c2)c1	-1
O=C(O)c1ccc(Nc2nc3c(s2)CCCC3)cc1	72*
N#C[C@H]1[C@@H](c2ccc(C#CC3CC3)cc2)[C@@H](CO)N1C(=O)Cc1ccccn1	-2
COc1ccccc1-c1cn(CC[C@@H]2CC[C@H](NC(=O)C3CCCCC3)[C@H](CO)O2)nn1	5[25 µM]
CN1C(=O)c2cc(NC(=O)C3CCC3)ccc2OC[C@H]2O[C@H](CC(=O)NCC3CCCCC3)CC[C@H]21	1
Cc1c(C(=O)OCC(=O)NC(=O)NC2CCCCC2)cccc1[N+](=O)[O-]	0
O=C(c1ccncc1)N1CC[C@@H]2[C@@H](CO)Nc3ccc(-c4ccc(F)cc4)cc3[C@@H]21	+[25 µM]
C[C@H]1CN([C@@H](C)CO)C(=O)c2c(c3ccccc3n2C)-c2ccccc2CO[C@H]1CN(C)Cc1cccc2c1OCCCO2	-10[25 µM]
